Laboratory results: PubChem BioAssay AID1159580 (chemical genetic matrix, 2015)
Values joined by “and” are separate entries in the source; they are usually repeats but may differ in a detail not shown here. Equal entries are not always repeated. The campaign covered roughly 5,500 compounds. About 2,000 (36%) were called active. Not shown: some 18% with an inconclusive outcome. Cut-off read from the data, not from the text of the source: active = normalized growth mostly below about 0.91 (no sharp cut-off); inconclusive = no clear call, values can overlap the other calls; inactive = mostly above about 0.92. The list shows a part of the results.

Assay: chemical genetic growth profiling, strain panel (AID 1159580);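 note: tested at 20 µM; growth read once vehicle control cultures reached saturation at 30 °C; 1 = growth at the plate median or of vehicle wells; lower values mean less growth of the strain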
Details: S. cerevisiae deletion strains, growth OD

Measured: normalized growth

CC(C)NC[C@H](O)COc1cccc2ccccc12
inactive: locus YAL021C, strain ccr4, stronger effect = lower value 0.985 | locus YAL026C, strain drs2, stronger effect = lower value 1 | locus YAL030W, strain snc1, stronger effect = lower value 0.986 | locus YBL061C, strain skt5, stronger effect = lower value 0.984 | locus YBR009C, strain hhf1, stronger effect = lower value 0.98 | locus YBR021W, strain FUR4, stronger effect = lower value 0.997 | locus YBR023C, strain chs3, stronger effect = lower value 0.99 | locus YBR171W, strain sec66, stronger effect = lower value 0.989 | locus YBR229C, strain ROT2, stronger effect = lower value 1.01 | locus YBR231C, strain swc5, stronger effect = lower value 0.989 | locus YBR279W, strain paf1, stronger effect = lower value 0.99 | locus YCL011C, strain gbp2, stronger effect = lower value 0.993 | locus YCL016C, strain dcc1, stronger effect = lower value 0.991 | locus YCL029C, strain bik1, stronger effect = lower value 1.02 | locus YCL061C, strain MRC1, stronger effect = lower value 0.994 | locus YCL069W, strain vba3, stronger effect = lower value 0.993 | locus YCR088W, strain abp1, stronger effect = lower value 0.991 | locus YDL005C, strain med2, stronger effect = lower value 0.981 | locus YDL035C, strain GPR1, stronger effect = lower value 0.993 | locus YDL040C, strain nat1, stronger effect = lower value 0.992 | locus YDL074C, strain BRE1, stronger effect = lower value 1.02 | locus YDL101C, strain DUN1, stronger effect = lower value 1.01 | locus YDL134C, strain PPH21, stronger effect = lower value 0.979 | locus YDL185W, strain tfp1, stronger effect = lower value 1.03 | locus YDL192W, strain arf1, stronger effect = lower value 1.02 | locus YDR001C, strain nth1, stronger effect = lower value 0.991 | locus YDR069C, strain doa4, stronger effect = lower value 1 | locus YDR101C, strain arx1, stronger effect = lower value 1 | locus YDR137W, strain rgp1, stronger effect = lower value 1 | locus YDR159W, strain sac3, stronger effect = lower value 0.976 | locus YDR162C, strain NBP2, stronger effect = lower value 1 | locus YDR195W, strain ref2 0.962 | locus YDR297W, strain sur2, stronger effect = lower value 1.01 | locus YDR318W, strain mcm21, stronger effect = lower value 1.02 | locus YDR334W, strain swr1, stronger effect = lower value 0.999 | locus YDR335W, strain msn5, stronger effect = lower value 0.991 | locus YDR388W, stronger effect = lower value 1.02 | locus YDR392W, strain spt3, stronger effect = lower value 0.943 | locus YDR502C, strain sam2, stronger effect = lower value 1 | locus YEL003W, strain gim4, stronger effect = lower value 1 | locus YEL037C, strain rad23, stronger effect = lower value 1.02 | locus YEL061C, strain CIN8 (second series), stronger effect = lower value 0.993 | locus YEL061C, strain CIN8, stronger effect = lower value 1.01 | locus YER015W, strain faa2, stronger effect = lower value 0.969 | locus YER016W, strain bim1, stronger effect = lower value 0.986 | locus YER110C, stronger effect = lower value 1.02 | locus YER111C, strain swi4, stronger effect = lower value 0.986 | locus YER155C, strain BEM2 (second series), stronger effect = lower value 0.98 | locus YER155C, strain BEM2, stronger effect = lower value 1.01 | locus YER167W, strain BCK2, stronger effect = lower value 1 | locus YFR010W, strain ubp6, stronger effect = lower value 1.01 | locus YGL078C, strain dbp3, stronger effect = lower value 1.01 | locus YGL086W, strain mad1, stronger effect = lower value 0.994 | locus YGL167C, strain pmr1, stronger effect = lower value 0.982 | locus YGL173C, strain kem1, stronger effect = lower value 0.993 | locus YGL227W, strain vid30, stronger effect = lower value 0.992 | locus YGL240W, strain doc1, stronger effect = lower value 0.977 | locus YGL248W, strain PDE1, stronger effect = lower value 1.01 | locus YGL253W, strain hxk2, stronger effect = lower value 1 | locus YGR078C, strain PAC10, stronger effect = lower value 1.01 | locus YGR135W, strain pre9, stronger effect = lower value 1.02 | locus YGR252W, strain gcn5, stronger effect = lower value 0.992 | locus YHR013C, strain ard1, stronger effect = lower value 0.953 | locus YHR027C, strain rpn1, stronger effect = lower value 0.988 | locus YHR030C, strain SLT2, stronger effect = lower value 1.01 and 1.06 | locus YHR079C, strain IRE1 (second series), stronger effect = lower value 1.02 | locus YHR079C, strain IRE1, stronger effect = lower value 1.08 | locus YHR094C, strain hxt1, stronger effect = lower value 1.02 | locus YHR129C, strain ARP1, stronger effect = lower value 1.01 | locus YHR142W, strain chs7, stronger effect = lower value 1.01 | locus YHR200W, strain rpn10, stronger effect = lower value 1.02 | locus YIL066C, strain RNR3, stronger effect = lower value 1.01 | locus YIL073C, strain SPO22, stronger effect = lower value 1.04 | locus YIL125W, strain kgd1, stronger effect = lower value 1.02 | locus YIR030C, strain dcg1, stronger effect = lower value 1.03 | locus YJL092W, strain hpr5, stronger effect = lower value 0.993 | locus YJL095W, strain BCK1 (second series), stronger effect = lower value 0.987 | locus YJL095W, strain BCK1, stronger effect = lower value 1.01 and 1.02 | locus YJL115W, strain asf1, stronger effect = lower value 0.987 | locus YJL129C, strain trk1, stronger effect = lower value 1.01 | locus YJL134W, strain LCB3, stronger effect = lower value 1.01 | locus YJL154C, strain vps35, stronger effect = lower value 0.992 | locus YJL164C, strain tpk1, stronger effect = lower value 0.989 | locus YJL166W, strain qcr8, stronger effect = lower value 0.983 | locus YJL168C, strain set2, stronger effect = lower value 1.02 | locus YJL187C, strain SWE1 (second series), stronger effect = lower value 1.01 | locus YJL187C, strain SWE1, stronger effect = lower value 0.984 | locus YJR043C, strain POL32, stronger effect = lower value 1.01
